High-throughput results from PubChem.
The list is not random: actives were taken first. Their share in the collection is about 2.9%.
POLI inh: inhibitors of human DNA polymerase iota. Pol iota fluorescent replication assay, 10 min. 1% of 390,000 active. Potency, µM (top dose mostly 115 µM), for inactives: at the top dose activity, negative = inhibition, usual class: inhibitors; note: potency is the fitted concentration of half-maximal effect
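Pol iota at 10 nM preincubated 15 min with compounds at room temperature; reaction started with fluorescent substrate, 50 nM final. Fluorescence read kinetically at 0 and 10 min; buffer-only wells as negative control.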
Pol eta inh-1: inhibitors of human DNA polymerase eta. AID 588591. recombinant Pol eta, fluorescent DNA replication assay. 1.2% of 390,000 active. Potency, µM (highest dose often 114 µM), inactives show at the top dose activity change, negative = inhibition, hits mostly inhibitors; note: potency is the fitted concentration of half-maximal effect; % is set by controls: 0 for no effect and ±100 for the full control effect
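Pol eta at 10 nM preincubated with compounds 15 min at room temperature; reaction started with fluorescent substrate (50 nM final) and read kinetically at 0 and 10 min.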
POLB inh: inhibitors of human DNA polymerase beta; P06746; Pol beta primer extension/strand displacement, fluorescence kinetic; Potency, µM (doses to about 114 µM), for the others: at the top dose activity change, negative = inhibition, hits mostly inhibitors; 1.3% of 340,000 active; note: potency is the fitted concentration of half-maximal effect; % is set by controls: 0 for no effect and ±100 for the full control effect
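Human Pol beta at 10 nM; strand-displacement substrate 50 nM final. Compound exposure 15 min at room temperature before start, reaction 10 min at room temperature.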
Pol kappa inh-1: DNA polymerase kappa (human) inhibition. Q9UBT6. purified Pol kappa, fluorescent DNA synthesis assay, 10 min. Potency, µM (series often up to 107 µM), for inactives: at the highest dose activity, negative = inhibition, hits mostly inhibitors. 0.53% of 400,000 active. AID 588579; note: potency is the fitted concentration of half-maximal effect; % is set by controls: 0 for no effect and ±100 for the full control effect
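Kinetic fluorescence readout at 0 and 10 min followed reaction start with substrate at 50 nM final. Beforehand, enzyme (10 nM Pol kappa) stood 15 min with compound at room temperature; buffer-only wells were negative controls.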
12-LOX inh: inhibitors of human 12S-lipoxygenase ALOX12 | P18054 | purified 12hLO, xylenol orange hydroperoxide absorbance | Potency, µM (top dose mostly 108 µM), for inactives: at the highest dose activity change, negative = inhibition, actives largely listed as inhibitors | 1.1% of 580,000 active; note: potency is the fitted concentration of half-maximal effect; % is set by controls: 0 for no effect and ±100 for the full control effect
Target sequence (P18054 whole entry, looked up): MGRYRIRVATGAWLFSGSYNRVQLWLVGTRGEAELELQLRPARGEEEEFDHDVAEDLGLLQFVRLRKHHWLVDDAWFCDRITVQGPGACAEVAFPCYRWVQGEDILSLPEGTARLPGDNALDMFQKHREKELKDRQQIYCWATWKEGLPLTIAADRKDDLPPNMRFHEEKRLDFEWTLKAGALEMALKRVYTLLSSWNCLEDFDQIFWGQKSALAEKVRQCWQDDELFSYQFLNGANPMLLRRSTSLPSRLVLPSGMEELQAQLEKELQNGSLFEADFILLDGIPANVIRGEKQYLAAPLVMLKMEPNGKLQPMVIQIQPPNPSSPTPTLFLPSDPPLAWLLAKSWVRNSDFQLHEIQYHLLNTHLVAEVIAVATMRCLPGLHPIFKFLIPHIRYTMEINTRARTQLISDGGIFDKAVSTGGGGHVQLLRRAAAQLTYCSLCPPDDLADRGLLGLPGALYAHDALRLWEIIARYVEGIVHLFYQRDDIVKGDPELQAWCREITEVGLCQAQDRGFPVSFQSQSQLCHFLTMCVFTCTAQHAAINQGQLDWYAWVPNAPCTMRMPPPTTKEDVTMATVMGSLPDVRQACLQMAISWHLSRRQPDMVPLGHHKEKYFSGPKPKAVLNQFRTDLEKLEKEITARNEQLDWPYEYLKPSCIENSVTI
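Purified human 12hLO at 150 nM in 25 mM Hepes, 0.01% Triton X-100, pH 7.0, preincubated 15 min at room temperature with compound. Reaction started with 40 uM arachidonic acid, 30 min at room temperature. Hydroperoxide measured by Fe-xylenol orange, 573/405 nm absorbance ratio.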
PI5P4K alpha inh: inhibitors of human PI5P4K alpha | max response, % | 1.2% of 330,000 active | AID 652105 | P48426 | PI5P4Kalpha enzyme, ADP-Glo luminescence, 60 min; stronger effect = lower value; active = max response of -50% or lower; inconclusive = between -30% and -50%; inactive = -30% or higher; note: value at the top dose of about 77 µM; % is set by controls: 0 for no effect and ±100 for the full control effect
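Human PI5P4Kalpha with substrate in 0.038 M HEPES pH 7.4, 0.28 mM EGTA, 0.1% CHAPS, 5% DMSO; reaction started with 5 microM ATP (final), 60 min at room temperature. ADP formed read by ADP-Glo luminescence.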
Pol kappa inh-2: confirmation of human DNA polymerase kappa inhibitors. shares compounds with Pol eta inh-1. purified Pol-kappa, fluorescent strand-displacement substrate. Potency, µM, usual class: inhibitors. 76% of 920 active. AID 720501; note: potency is the fitted concentration of half-maximal effect
Pol eta inh-2: Pol eta (human) inhibition, cherry-pick confirmation; 64% of 2,600 active; Potency, µM, usual class: inhibitors; shares compounds with Pol eta inh-1; Pol eta primer extension, TAMRA/BHQ fluorescence, 10 min; note: potency is the fitted concentration of half-maximal effect
Starred values were filed as active, the others as inactive; [ ] = remark or other dose. Unless noted, calls come from the whole dose curve; as a rule, active = well fitted inhibition curve with a large enough effect; inconclusive = small, poorly fitted or top-dose-only effect, or another doubt; inactive = no such curve, though single readings can be large or run the other way.

`C=C1CC[C@@H]2[C@](C)(CCC[C@@]2(C)/C=C/[C@@H](O)C(C)(C)O)[C@H]1CC(=O)NCCS(=O)(=O)O` gave POLI inh -10%, Pol eta inh-1 18µM*, Pol kappa inh-1 inconclusive, 12-LOX inh inconclusive, PI5P4K alpha inh 6 and Pol eta inh-2 inconclusive.
`CCN1C(=O)[C@H]2[C@@H](c3ccc(-c4ccc(Cl)c(Cl)c4)cc3)N[C@@](CC(C)C)(C(=O)OC)[C@H]2C1=O` gave POLI inh -11%, Pol eta inh-1 -25%, Pol kappa inh-1 -16%, 12-LOX inh -4% and PI5P4K alpha inh 14.
Screening CC(=C/C(=O)O)/C=C/c1ccco1 returned POLI inh 89µM*, Pol eta inh-1 inconclusive, POLB inh inconclusive, Pol kappa inh-1 inconclusive, 12-LOX inh inconclusive, PI5P4K alpha inh -9 and Pol eta inh-2 inconclusive.
CCC(CC)=NNc1cccc([N+](=O)[O-])c1 was read as POLI inh 15%, Pol eta inh-1 -23%, POLB inh -16%, Pol kappa inh-1 -2%, 12-LOX inh inconclusive and PI5P4K alpha inh -1.
`CCc1cc(=O)oc2c(C)c(OCC(=O)NCCc3ccc(S(N)(=O)=O)cc3)ccc12` gave 12-LOX inh 56%.
`CC(=O)OCC1=C(C(=O)O)N2C(=O)C(NC(=O)c3ccc(COc4cccc(Cl)c4Cl)o3)C2SC1` (centres undefined) gave POLI inh 22µM*, Pol eta inh-1 22µM*, POLB inh 22µM*, Pol kappa inh-1 inconclusive, 12-LOX inh 4%, PI5P4K alpha inh inconclusive and Pol eta inh-2 76*.
For COc1ccc(-c2nn3c(=O)cc(CNC(=O)c4ccc(C(C)(C)C)cc4)nc3s2)cc1 the results were 12-LOX inh -9%.
`CCCCCCCCC(=O)c1c(OC)oc(C=O)cc1=O` gave Pol eta inh-1 22µM*, 12-LOX inh 7.1µM*, PI5P4K alpha inh -84*, Pol kappa inh-2 inconclusive and Pol eta inh-2 inconclusive.
`CCOc1ccc(CCNC(=O)c2noc(C)c2Cn2nc(C)cc2C)cc1` gave 12-LOX inh 3%.
`COc1cccc(/C=N/NC(=O)NC23CC4CC(CC(C4)C2)C3)c1O` gave POLI inh -10%[58.9 µM], Pol eta inh-1 -15%, Pol kappa inh-1 -15% and PI5P4K alpha inh -1.
For CCOC(=O)c1c2c(n(Cc3ccccc3)c1C)C(=O)C(=O)c1ccccc1-2 the results were POLI inh 40µM*, Pol eta inh-1 8.9µM*, Pol kappa inh-1 -24%, 12-LOX inh -18%, PI5P4K alpha inh 14 and Pol eta inh-2 85*.
`Cc1ccc(C(=O)N/C(=C/c2ccco2)C(=O)NCc2ccco2)cc1` gave POLI inh inconclusive, Pol eta inh-1 32µM*, POLB inh 35µM*, Pol kappa inh-1 inconclusive, 12-LOX inh inconclusive, PI5P4K alpha inh 4, Pol kappa inh-2 60* and Pol eta inh-2 76*.
Screening Nc1ccc(C(=O)Oc2ccccc2)cc1 returned 12-LOX inh -4%.
For C=CCN1C(=O)/C(=C/C=C2/N(CC)c3ccc(S(=O)(=O)N(C)C)cc3N2CC)SC1=S the results were POLI inh inconclusive, Pol eta inh-1 45µM*, POLB inh 4.5µM*, Pol kappa inh-1 -18%, 12-LOX inh -26%, PI5P4K alpha inh -14 and Pol eta inh-2 38*.
Screening COc1ccc(Cl)cc1NC(=O)c1c(NCc2ccc(C)o2)sc2c1CCCC2 returned POLI inh inconclusive, Pol eta inh-1 50µM*, POLB inh 2%, Pol kappa inh-1 -9%[60.1 µM], 12-LOX inh inconclusive and Pol eta inh-2 inconclusive.
COc1ccc(C(=O)N2C[C@@H](F)[C@@H](OCc3nc4ccc(F)cc4[nH]3)C2)cc1 was read as 12-LOX inh 23%[176 µM].
`CCC(=O)Nc1ccc(-c2nc3cc(OC)ccc3o2)cc1` gave 12-LOX inh 1%.
CCCn1c(CN2CCC(C)CC2)nc2c1c(=O)n(C)c(=O)n2C was read as 12-LOX inh 13%.
For COc1ccc2c(C)c(CC(=O)N3CCCC3)c(=O)oc2c1OC the results were 12-LOX inh -6%.
CCCC(=O)N1Cc2ccccc2CC2(CCCN(Cc3ccncc3)C2)C1 (centres undefined) was read as 12-LOX inh 14%[6.33 µM].
For O=C(N/N=C/c1cccc([N+](=O)[O-])c1)c1cc(-c2ccccc2)nc2ccccc12 the results were POLI inh -1%, Pol eta inh-1 -7%, POLB inh 11%, Pol kappa inh-1 -1%, 12-LOX inh -1% and PI5P4K alpha inh -3.
`CCc1ccc(-c2[nH]c3c(c2-c2sc(C)c(C(=O)OC)c2O)c(=O)n(C)c(=O)n3C)cc1` gave POLI inh 7%, POLB inh 44%, Pol kappa inh-1 -8% and 12-LOX inh -12%.
